# From PubChem BioAssay
# D1 potentiator = potentiators of human D1 dopamine receptor | P21728 | HEK293 TREx D1 cells, calcium flux, dopamine EC20 potentiation | potentiation, % at 10 µM | 0.036% of 360,000 active; in the data active = potentiation above about 30%; note: 0% is about no effect
# TRHR ag = agonists of human TRH receptor; TRHR cells, calcium flux fluo-8, FDSS agonist mode; activation, % at 2 µM; 0.18% of 360,000 active; AID 493084; note: 0% is about no effect
# Target sequence (P34981 whole entry, looked up): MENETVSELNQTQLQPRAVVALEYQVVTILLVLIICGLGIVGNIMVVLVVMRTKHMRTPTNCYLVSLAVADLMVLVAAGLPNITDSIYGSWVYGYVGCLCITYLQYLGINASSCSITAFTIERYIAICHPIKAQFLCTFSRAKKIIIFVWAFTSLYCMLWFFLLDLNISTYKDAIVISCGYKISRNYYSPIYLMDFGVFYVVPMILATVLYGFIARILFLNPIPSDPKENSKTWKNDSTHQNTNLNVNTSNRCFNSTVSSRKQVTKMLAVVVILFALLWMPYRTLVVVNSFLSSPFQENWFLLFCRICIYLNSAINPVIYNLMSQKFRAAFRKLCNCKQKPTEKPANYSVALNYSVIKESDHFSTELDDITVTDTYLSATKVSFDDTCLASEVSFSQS
#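 TRHR-expressing cells loaded with fluo-8 calcium dye; 23 nL library compound pin-transferred, kinetic FDSS fluorescence (Ex 480/Em 530) recorded about 180 s for agonist-induced calcium release, before a 10 nM TRH EC20 addition for potentiator mode.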
# TRHR enhancer = allosterically enhances the human TRH receptor. TRHR cells, fluo-8 calcium fluorescence, EC20 TRH enhancement. enhancement, % at 2 µM. 0.66% of 360,000 active; in the data active = enhancement above about 30%; note: 0% is about no effect
#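 Enhancer read-out: after compound pinning and an initial kinetic agonist-mode read, an EC20 of TRH (10 nM final) was injected and fluo-8 calcium signal (Ex 480/Em 530) followed at 1 s/cycle for 100 cycles in TRHR-expressing cells.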
# D1 antagonist = human D1 dopamine receptor antagonism; P21728; HEK293 TREx D1 cells, calcium flux, dopamine EC80; stronger effect = lower value; activity change, negative = inhibition, % at 10 µM; 3.2% of 360,000 active; AID 504652; in the data active = activity change below about -30%; note: % is set by controls: 0 for no effect and ±100 for the full control effect
#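 After overnight tetracycline induction at 30 C, force-coupled D1 HEK293 cells took up a no-wash calcium dye at room temperature. Compounds were added and monitored 180 s, and the response to EC80 dopamine was then recorded.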
# D1 ag = human D1 receptor agonism. HEK293 T-REx D1 cells, calcium flux, agonist mode. activation, % at 2 µM. 1% of 360,000 active. AID 504660; note: 0% is about no effect
#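 Tetracycline-induced HEK293 TREx D1 cells, force-coupled to calcium signalling, were dye-loaded with a no-wash calcium kit. Compound was pin-added after a 10 s baseline. Fluorescence was read kinetically at 1 cycle/s for 180 s, with calcium rises flagged as agonism.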
# Active calls of the source: *; . = no result shown; ! = a repeat was not active. An excerpt weighted towards active compounds, which were near 4.6% of everything screened. Cut-off read from the data, not from the text of the source, unless noted: active = activation above about 30%; inactive = the rest.
SMILES,D1 potentiator,TRHR ag,TRHR enhancer,D1 antagonist,D1 ag
Cc1ccc(-n2c(=O)[nH]c3ccc(Br)cc3c2=O)cc1,-1,0,-4,-9,0
CCN(CC)S(=O)(=O)c1ccc(NN=C(C#N)C#N)cc1,-4,1,-3,-8,37*
Cc1ccc(Cn2nc(C)c(C=O)c2Cl)cc1,-5,-1,-6,-36*,2
Nc1ccccc1C(=O)OCC(=O)c1ccc2c(c1)OCCO2,-13,-1,7,-33*,13
Cc1cc(C)cc(-n2c(=O)[nH]c3ccccc3c2=O)c1,0,1,0,-10,15
Cc1cccc(NC(=O)Cn2cc(C(=O)c3ccccc3)c3ccccc32)c1C,-3,1,-6,-18,4
COC(=O)C1=C(c2ccc(OC)c(OC)c2)C[C@@H]2CC[C@H]1N2C(=O)NC(C)C,6,0,5,-42*,-2
O=c1c2ccccc2nc(/C=C/c2cccc3ccccc23)n1-c1ccccc1Cl,-1,0,-6,-17,1
Clc1ccc2c(c1)C(OC1CN3CCC1CC3)c1ccccc1CS2 (centres undefined),-8,1,7,-50*,35*
C/C(=C\c1ccc(N(C)C)cc1)[N+](=O)[O-],-7,7,-4,-6,22
CCN(CC)CCSc1nc2ccccc2c(=O)n1-c1ccc(Cl)cc1,-4,0,0,-19,2
COc1ccc(CC(C)NCCC(c2ccccc2)c2ccccc2)cc1 (centres undefined),-2,1,8,-3,43*
Cc1cccc(-c2nc(CN3C(=O)CN=C(c4ccccc4)c4ccccc43)c(C)o2)c1,-1,-1,-13,0,2
CN1CCN(c2nc(N)cc(=O)[nH]2)CC1,1,2,6,-58*,2
CCC(=NCCc1c[nH]c2ccccc12)c1c(O)n(C)c(=O)n(C)c1=O,-4,0,-2,-31*,11
O=P(C(c1c[nH]c2ccccc12)N1CCOCC1)(N1CCOCC1)N1CCOCC1 (centres undefined),0,0,1,-1,5
Cc1c(CC(=O)N2C[C@H]3C[C@@H](C2)c2cccc(=O)n2C3)c(=O)oc2cc(O)c(Cl)cc12,0,0,12,-47*,2
CCc1ccc(-n2nc(C)c3c2NC(=O)CSC3c2ccc(OC)cc2OC)cc1 (centres undefined),-5,0,-24,0,1
COc1cccc(N2C(=O)/C(=C/c3ccc(C)o3)C(=O)NC2=S)c1,8,2,-4,1,2
O=S1(=O)N(Cc2ccccc2)CCCN1Cc1ccc(F)cc1Cl,-3,1,20,-44*,10
CC(C)[C@@]1(NC(=O)[C@@H]2C[C@@H]3c4cccc5[nH]cc(c45)C[C@H]3N(C)C2)O[C@@]2(O)[C@@H]3CCCN3C(=O)[C@H](Cc3ccccc3)N2C1=O,-6,6,3,-68*,29
NC(=O)c1ccsc1NC(=O)COC(=O)Cc1ccccc1,-6,0,10,-32*,17
Cc1ccc(Cn2cccc(C(=O)Nc3nc4ccc(C)cc4s3)c2=O)cc1,-1,-1,5,.,0
Cc1ccc(C2=NCC(=O)N(CC(=O)N3CCCCC3)c3sc(C)c(C)c32)cc1,1,1,30*,-10,-2
Clc1ccc(C(OCCN2CCCCC2)c2ccccc2)cc1 (centres undefined),-4,0,0,-16,9
SMILES,D1 potentiator,TRHR ag,TRHR enhancer,D1 antagonist,D1 ag
Fc1ccc(CCNCc2cccc(Cl)c2)cc1,-12,3,-5,-8,42*
COc1cc(/C=C/c2nc3ccccc3c(=O)n2-c2ccc(Br)c(C)c2)ccc1O,0,16,-12,0,17
CNC(C)Cc1ccccc1Sc1ccc(O)cc1 (centres undefined),-17,1,1,-59*,20
Cc1[nH]c2ccc(OC(F)(F)F)cc2c1CCNCc1cccc([N+](=O)[O-])c1,-7,5,12,-8,25
COc1ccc2[nH]c(C)c(CCNCc3cccnc3)c2c1,3,29,5,3,34*
CC1(C)C[C@H]2C=C(C=O)[C@]3(C=O)C[C@]3(C)[C@H]2C1,-4,1,-19,-57*,2
O=C(Nc1ccc(Cl)cc1C(=O)c1ccccc1)c1ccccc1Br,1,1,-2,10,6
CN1C(=O)C(=Cc2ccc(N3CCCCC3)o2)C(=O)N(C)C1=S,3,0,2,-7,85*
COc1ccccc1N1CCN(Cc2ccccc2Cl)CC1,-3,-1,0,11,2
Cc1ccc(-n2c(/C=C/c3ccccc3)nc3ccccc3c2=O)cc1C,-2,0,-6,41,0
CC(=O)c1cn(Cc2ccccc2F)c2ccccc12,-5,-1,1,-55*,17
COC(=O)C1=C(c2ccc(OC(F)(F)F)cc2)C[C@@H]2CC[C@H]1N2C(=O)NCCCOC(C)C,-1,0,-3,6,1
COc1ccc(N2C(=O)NC(=O)/C(=C\c3cn(C)c4ccccc34)C2=O)cc1,0,16,9,-11,54*
CCC(=NCCOc1ccc(Cl)cc1)c1c(O)n(C)c(=O)n(C)c1=O,-9,1,-2,-42*,8
Cc1cccc(N2C(=O)/C(=C/N3CCN(C(=O)c4ccco4)CC3)C(=O)NC2=S)c1,-4,0,1,3,2
COC(=O)C1=C(c2ccc(C(C)=O)cc2)C[C@@H]2CC[C@H]1N2C(=O)NCc1ccc(C(F)(F)F)cc1,-2,7,0,-41*,48*
Cc1nc2ccccc2c(=O)n1-c1ccc(C(=O)O)cc1,0,0,31*,-17,4
COc1ccc(CCNCc2ccc(C)s2)cc1OC,7,0,-7,3,3
Cc1cccc(NC(=O)Cn2cc(C(=O)c3ccccc3)c3ccccc32)c1,-3,0,6,-5,-2
CCOc1ccc(CN(CCc2ccc3c(c2)OCO3)Cc2cccc(C)c2)cc1,3,1,6,13,1
CN1C[C@H](CNC(=O)OCc2ccccc2)C[C@@H]2c3cccc4c3c(cn4C)C[C@H]21,-4,11,7,-87*,37*
C=CCN1C(=O)C2(C(C(=O)OCC)=C(N)Oc3ccccc32)c2c1c1ccccc1oc2=O (centres undefined),-9,2,0,-10,2
Cc1ccc(NC(=O)CN2C(=O)CN=C(c3ccccc3)c3ccccc32)c(C)c1,2,-1,3,-1,-1
COc1ccc(-c2nn3c(=O)cc(CN4CCN(C(=O)COc5ccc(F)cc5)CC4)nc3s2)cc1,-1,0,-6,-25,0
